Test results reported in PubChem BioAssay AID1159580 (chemical genetic matrix, 2015).
The campaign covered roughly 5,500 compounds. About 2,000 (36%) were called active. Inconclusive results (about 18%) are left out. Rule as the data show it: active = normalized growth mostly below about 0.91 (no sharp cut-off); inconclusive = no clear call, values can overlap the other calls; inactive = mostly above about 0.92. The list shows a part of the results.

Assay: chemical genetic growth profiling, strain panel (AID 1159580);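 also: tested at 20 µM; growth read once vehicle control cultures reached saturation at 30 °C; 1 = growth at the plate median or of vehicle wells; lower values mean less growth of the strain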
Details: growth OD

Measured: normalized growth

C=C1C2CC[C@@]3(C)[C@H](c4ccoc4)OC(=O)C[C@]13O[C@H]1CC(O)C(C)(C)C(CC(=O)OC)[C@@]21C (stereo not given in full)
inactive: S. cerevisiae deletion strains, locus YJL187C, strain SWE1, stronger effect = lower value 0.971 | S. cerevisiae deletion strains, locus YJR043C, strain POL32, stronger effect = lower value 1.01 | S. cerevisiae deletion strains, locus YJR066W, strain TOR1, stronger effect = lower value 0.922 | S. cerevisiae deletion strains, locus YKL009W, strain mrt4, stronger effect = lower value 1 | S. cerevisiae deletion strains, locus YKL068W, stronger effect = lower value 1.01 | S. cerevisiae deletion strains, locus YKL085W, strain MDH1 (second series), stronger effect = lower value 0.999 | S. cerevisiae deletion strains, locus YKL085W, strain MDH1, stronger effect = lower value 0.999 | S. cerevisiae deletion strains, locus YKL160W, strain elf1, stronger effect = lower value 0.984 | S. cerevisiae deletion strains, locus YKL190W, strain CNB1, stronger effect = lower value 0.987 | S. cerevisiae deletion strains, locus YKR001C, strain vps1, stronger effect = lower value 0.999 | S. cerevisiae deletion strains, locus YKR026C, strain gcn3, stronger effect = lower value 0.985 | S. cerevisiae deletion strains, locus YKR091W, strain srl3, stronger effect = lower value 0.965 | S. cerevisiae deletion strains, locus YLL001W, strain dnm1, stronger effect = lower value 0.989 | S. cerevisiae deletion strains, locus YLL026W, stronger effect = lower value 0.974 | S. cerevisiae deletion strains, locus YLL041C, strain sdh2, stronger effect = lower value 0.971 | S. cerevisiae deletion strains, locus YLR027C, strain aat2, stronger effect = lower value 0.99 | S. cerevisiae deletion strains, locus YLR039C, strain RIC1, stronger effect = lower value 0.963 | S. cerevisiae deletion strains, locus YLR058C, strain SHM2, stronger effect = lower value 1 | S. cerevisiae deletion strains, locus YLR102C, strain apc9, stronger effect = lower value 1.01 | S. cerevisiae deletion strains, locus YLR113W, strain HOG1, stronger effect = lower value 0.996 | S. cerevisiae deletion strains, locus YLR221C, strain rsa3, stronger effect = lower value 0.981 | S. cerevisiae deletion strains, locus YLR258W, strain gsy2, stronger effect = lower value 0.977 | S. cerevisiae deletion strains, locus YLR262C, strain YPT6 (second series), stronger effect = lower value 0.925 | S. cerevisiae deletion strains, locus YLR268W, strain sec22, stronger effect = lower value 1.01 | S. cerevisiae deletion strains, locus YLR320W, strain mms22, stronger effect = lower value 0.97 | S. cerevisiae deletion strains, locus YLR342W, strain FKS1 (second series), stronger effect = lower value 1.02 | S. cerevisiae deletion strains, locus YLR342W, strain FKS1, stronger effect = lower value 0.971 | S. cerevisiae deletion strains, locus YLR357W, strain rsc2, stronger effect = lower value 0.998 | S. cerevisiae deletion strains, locus YLR370C, strain arc18, stronger effect = lower value 0.981 | S. cerevisiae deletion strains, locus YLR371W, strain rom2, stronger effect = lower value 1.02 | S. cerevisiae deletion strains, locus YLR384C, strain iki3, stronger effect = lower value 0.964 | S. cerevisiae deletion strains, locus YLR418C, strain cdc73, stronger effect = lower value 0.998 | S. cerevisiae deletion strains, locus YML016C, strain PPZ1, stronger effect = lower value 1.01 | S. cerevisiae deletion strains, locus YML032C, strain rad52, stronger effect = lower value 1.03 | S. cerevisiae deletion strains, locus YML120C, strain ndi1, stronger effect = lower value 0.99 | S. cerevisiae deletion strains, locus YML124C, strain tub3, stronger effect = lower value 1.01 | S. cerevisiae deletion strains, locus YMR058W, strain fet3, stronger effect = lower value 0.97 | S. cerevisiae deletion strains, locus YMR078C, strain ctf18, stronger effect = lower value 1.01 | S. cerevisiae deletion strains, locus YMR125W, strain sto1, stronger effect = lower value 0.972 | S. cerevisiae deletion strains, locus YMR129W, stronger effect = lower value 0.989 | S. cerevisiae deletion strains, locus YMR205C, strain PFK2, stronger effect = lower value 0.962 | S. cerevisiae deletion strains, locus YMR223W, strain ubp8, stronger effect = lower value 1.01 | S. cerevisiae deletion strains, locus YMR231W, strain pep5, stronger effect = lower value 0.971 | S. cerevisiae deletion strains, locus YMR307W, strain GAS1, stronger effect = lower value 1.06 | S. cerevisiae deletion strains, locus YNL067W, strain RPL9B, stronger effect = lower value 1.01 | S. cerevisiae deletion strains, locus YNL071W, strain lat1, stronger effect = lower value 0.974 | S. cerevisiae deletion strains, locus YNL183C, strain NPR1, stronger effect = lower value 0.974 | S. cerevisiae deletion strains, locus YNL209W, strain ssb2, stronger effect = lower value 0.979 | S. cerevisiae deletion strains, locus YNL233W, strain BNI4, stronger effect = lower value 0.972 | S. cerevisiae deletion strains, locus YNL248C, strain rpa49, stronger effect = lower value 0.971 | S. cerevisiae deletion strains, locus YNL250W, strain rad50, stronger effect = lower value 1.02 | S. cerevisiae deletion strains, locus YNL271C, strain bni1, stronger effect = lower value 1.01 | S. cerevisiae deletion strains, locus YNL298W, strain CLA4, stronger effect = lower value 1.01 | S. cerevisiae deletion strains, locus YNL307C, strain MCK1, stronger effect = lower value 1.01 | S. cerevisiae deletion strains, locus YNL322C, strain KRE1 (second series), stronger effect = lower value 0.985 | S. cerevisiae deletion strains, locus YNR049C, strain mso1, stronger effect = lower value 0.969 | S. cerevisiae deletion strains, locus YNR052C, strain pop2, stronger effect = lower value 1.02 | S. cerevisiae deletion strains, locus YOL012C, strain htz1 1.88 | S. cerevisiae deletion strains, locus YOL147C, strain pex11, stronger effect = lower value 1.02 | S. cerevisiae deletion strains, locus YOR001W, strain rrp6, stronger effect = lower value 0.969 | S. cerevisiae deletion strains, locus YOR061W, strain CKA2, stronger effect = lower value 1 | S. cerevisiae deletion strains, locus YOR069W, strain VPS5, stronger effect = lower value 1.01 | S. cerevisiae deletion strains, locus YOR070C, strain gyp1, stronger effect = lower value 0.978 | S. cerevisiae deletion strains, locus YOR080W, strain dia2, stronger effect = lower value 0.979 | S. cerevisiae deletion strains, locus YOR083W, strain WHI5, stronger effect = lower value 0.981 | S. cerevisiae deletion strains, locus YOR106W, strain vam3, stronger effect = lower value 0.955 | S. cerevisiae deletion strains, locus YOR136W, strain idh2, stronger effect = lower value 1.02 | S. cerevisiae deletion strains, locus YOR144C, strain elg1, stronger effect = lower value 1.03 | S. cerevisiae deletion strains, locus YOR184W, strain ser1, stronger effect = lower value 1.01 | S. cerevisiae deletion strains, locus YOR231W, strain MKK1, stronger effect = lower value 0.991 | S. cerevisiae deletion strains, locus YOR265W, strain rbl2, stronger effect = lower value 0.986 | S. cerevisiae deletion strains, locus YOR270C, strain vph1, stronger effect = lower value 0.878 | S. cerevisiae deletion strains, locus YOR290C, strain snf2, stronger effect = lower value 0.987 | S. cerevisiae deletion strains, locus YOR316C, strain cot1, stronger effect = lower value 1.01 | S. cerevisiae deletion strains, locus YPL051W, strain arl3, stronger effect = lower value 0.975 | S. cerevisiae deletion strains, locus YPL078C, strain atp4, stronger effect = lower value 0.981 | S. cerevisiae deletion strains, locus YPL106C, strain sse1, stronger effect = lower value 0.973 | S. cerevisiae deletion strains, locus YPL240C, strain hsp82, stronger effect = lower value 0.98 | S. cerevisiae deletion strains, locus YPL256C, strain CLN2, stronger effect = lower value 0.939 | S. cerevisiae deletion strains, locus YPR119W, strain clb2, stronger effect = lower value 1.02 | S. cerevisiae deletion strains, locus YPR141C, strain kar3, stronger effect = lower value 1.02 | S. cerevisiae deletion strains, locus YPR163C, strain tif3, stronger effect = lower value 1.02 | S. cerevisiae deletion strains, locus YPR167C, strain met16, stronger effect = lower value 1.01 | S. cerevisiae deletion strains, strain wtn01, stronger effect = lower value 1.01 | S. cerevisiae strains, strain wild type, stronger effect = lower value 0.998
